Laboratory results as given in ChEMBL document CHEMBL4513160, “CO-ADD screening of MMV (CH) - Small Polar Library”.
Out of some 21,000 compounds screened, fewer than 10 showed an effect of 50% or more. The list is a sample of the results. Measured potencies and affinities stand elsewhere.

These molecules were tested on Acinetobacter baumannii. Conditions: Concentration 300 ug.mL-1; ASSAY_TEST Inhibition of Bacterial Growth; detection method Absorption (OD600); MEDIA CAMHB; plate type 384well; NBS; CORNING #3640; time 18 hr.

Row | Compound | Inhibition [%]
1 | NS(=O)(=O)N1CCCNCC1 | 17.02
2 | CCN(CC)C(=O)NCC[S+]([O-])C(C)(C)C (stereo not drawn) | 4.98
3 | CN(CCc1ccc(Br)cc1)C(=O)CCCN | 4.12
4 | CNC(=O)c1c(C)cccc1NCCCOC | 4.81
5 | COc1ccc(OCCCC(=O)NCCN(C)C)cc1 | 9.28
6 | COCCN1CCCN(C(=O)C(C)C)CC1 | -1.05
7 | O=C1CN(C(=O)c2ccn(-c3ccccc3)n2)CCN1 | 1.11
8 | NC1CCN(CC(=O)N2CCOCC2)CC1 | 3.07
9 | CC(O)(CN)C(F)(F)F (stereo not drawn) | -3.1
10 | CC(N)CCNS(=O)(=O)c1ccccc1 (stereo not drawn) | 10.98
11 | NCC(=O)NCc1ccncc1 | 9.5
12 | O=C(Nc1cccc(CN2CCCC2=O)c1)C1CC1 | 1.2
13 | CC(C)CCNC(=O)CCn1cc(Br)ccc1=O | 8.21
14 | COc1ccc(C(=O)NCC2(C)COC2)c(F)c1F | 4.61
15 | CO[C@@H]1CN[C@@H](c2nc(C)no2)C1 | -0.59
16 | COCc1cccc(-c2nc(C3CCOC3)no2)n1 (stereo not drawn) | 9.25
17 | Cc1cc(=O)cc(C(=O)N2CCCC(C)(C#N)C2)o1 (stereo not drawn) | 0.52
18 | CN(CCCS(C)(=O)=O)CC1CCN(CCO)CC1 | 0.5
19 | O=C(c1cncc(F)c1)N1CC(N2CCCCC2)C1 | 2.2
20 | CN(CC1CCOCC1)C(=O)NCc1ccco1 | 4.16
21 | Cn1ccnc1CN(Cc1ccc(CO)o1)C1CC1 | 10.44
22 | Cc1nc(C(C)(C)N)sc1C | 11.05
23 | Nc1nc(CCCNC(=O)Cc2ccsc2)cs1 | 10.16

Row | Compound | Inhibition [%]
24 | Cn1nnnc1SCc1cc(Cl)c2c(c1)OCCO2 | 3.66
25 | O=S(=O)(c1ccco1)N1CCOCc2ccccc21 | 6.19
26 | N#Cc1ccc(OCC(O)CN2CCSCC2)cc1 (stereo not drawn) | 10.14
27 | Cc1cccc(C2NCCNC2=O)c1 (stereo not drawn) | 12.66
28 | COCCN(Cc1cnn(C)c1)C(=O)C1CCNC1 (stereo not drawn) | 2.42
29 | CN1CCN(C(C)(C)CNC(=O)Nc2cn[nH]c2)CC1 | -0.91
30 | O=C(NCCCOC(F)F)NCc1ccc(Br)o1 | 3.72
31 | O=C(NC1CCCOc2ccc(F)cc21)c1c[nH]nn1 (stereo not drawn) | 8.95
32 | COC(=O)CN1CCN(C(=O)N(C)C)CC1 | 20.07
33 | COc1ccc(SCC(=O)NC2CCN(C)CC2)cc1 | 2.47
34 | COCCN(C)C[C@@H]1CN(C(=O)C2CCC2)C[C@@H]1CO | 6.32
35 | CN(CCS(=O)(=O)c1ccc(Cl)cc1)CC(=O)N(C)C | -3.7
36 | CSCC(=O)NC1CCCC1 | 5.49
37 | CCS(=O)(=O)NCCCNS(=O)(=O)c1ccc(C)cc1 | 0.89
38 | COc1ccc(Cl)cc1NC(=O)NC1CCS(=O)(=O)C1 (stereo not drawn) | 6.86
39 | O=C(Nc1ccc(NC(=O)C2CC2)nc1)c1ccsc1 | 12.11
40 | COCCOCC(=O)N(C)C(C)c1ccncn1 (stereo not drawn) | 0.44
41 | CCN(C(=O)CN1CCNC(=O)C1)c1ccc(F)cc1 | 7.47
42 | CNC[C@@H]1C[C@@H](O)CN1 | 4.99
43 | CC(C)c1noc(CN2CCSCC2)n1 | 17.17
44 | Cc1ccc(C(CN)N2CCOCC2)o1 (stereo not drawn) | 1.38
45 | CCc1nc(CNCC2CCN(CCO)CC2)no1 | 11.72
46 | CCN(CC)C(C)CNC(=O)c1csc(NC(C)=O)n1 (stereo not drawn) | 5.75

Row | Compound | Inhibition [%]
47 | COCC(=O)Nc1ccc(-n2cccn2)nc1 | -2.46
48 | CCC(C)(CO)NC(=O)c1sc(COC)nc1C (stereo not drawn) | 6.56
49 | CCC(N)C(=O)N1CCOCC1 (stereo not drawn) | 3.92
50 | CC[C@H](N)C(=O)N1CC(Oc2c(C)cccc2C)C1 | 6.21
51 | O=C(NC1CCCOC1)c1ccc2c(c1)OCCO2 (stereo not drawn) | 9.3
52 | CCCN1CCC(N2CCC(C(N)=O)CC2)CC1 | -0.38
53 | NC1CCN(Cc2ccc(F)c(F)c2)CC1 | 10.51
54 | COc1cn(-c2ccccc2)nc1C(=O)NCC(C)C | 12.56
55 | c1cncc(N2CCCCC2)c1 | 8.5
56 | Cc1cc(CN)n(C)n1 | 8.01
57 | Cc1nc(CC(=O)NCC(C)n2ccnc2)cs1 (stereo not drawn) | 5.87
58 | CCc1noc(C(C)NC(=O)c2cccnc2C)n1 (stereo not drawn) | 6.44
59 | COc1c(F)cccc1CN1C[C@H](O)[C@@H](N(C)C)C1 | 9.85
60 | CC(C)(C)OC(=O)c1ncccc1N | 5.28
61 | CCC(=O)c1ccc(CN)cc1 | 12.11
62 | CSCC(=O)Nc1ccc(C(=O)NCC(F)(F)F)cc1 | 10.77
63 | CC(=O)N1CCN(CCNC(=O)c2cc(Br)c[nH]2)CC1 | 4.86
64 | CNC(=O)C(C)(C)Oc1cccc(Cl)c1 | 6.59
65 | O=C(C1CCC1)N(Cc1ccccn1)C1CC1 | 0.99
66 | Cc1nccn1CC(=O)Nc1ccnn1C | 1.95
67 | CN(C)c1cc(CN)ccn1 | 11.49
68 | CCn1nc(C)cc1C(=O)NCCCc1cccnc1 | 7.13
69 | O=C1CC(C(=O)N2CCCC3(CCCCC3)C2)CCN1 (stereo not drawn) | 7.27

Row | Compound | Inhibition [%]
70 | CCN(C)CCNC(=O)c1ccncc1I | 5.97
71 | O=C(c1ccco1)N1C[C@H](O)[C@@H](N2CCCCC2)C1 | 9.48
72 | CNC(=O)c1cnc(OCC(F)(F)F)c(Cl)c1 | 1.45
73 | CC(=O)N(C1CC1)C(C)c1ccccn1 (stereo not drawn) | 3.11
74 | O=C1NCCCCC1NS(=O)(=O)N1CCOCC1 (stereo not drawn) | 3.3
75 | CCn1cc(NC(=O)C(C)n2cccn2)cn1 (stereo not drawn) | 0.68
76 | CN(c1cccc(C(N)=O)c1)S(=O)(=O)c1ccccc1 | 7.68
77 | COc1cccc(NC(=O)NCC2CCN(C)CC2)c1 | 9.08
78 | Cc1cnccc1CN | 5.52
79 | CN(Cc1nc(-c2ccc(F)cc2)cs1)CC(O)CO (stereo not drawn) | 8.94
80 | CC(C)CN1CC(CN)OC1=O (stereo not drawn) | 2.13
81 | O=C(CCN1CCc2[nH]cnc2C1)NCc1cccs1 | -3.55
82 | CCNS(=O)(=O)C1CCN(Cc2cc(F)cc(F)c2)C1 (stereo not drawn) | -0.23
83 | C1CC(C2CCOC2)CCN1 (stereo not drawn) | 9.96
84 | CCS(=O)(=O)CCN(C)CCOc1cccc(C#N)c1 | 3.26
85 | CC(N)c1nc2ccccc2n1C (stereo not drawn) | -1.51
86 | CCC(=O)NCCc1noc(COC)n1 | 8.83
87 | CCOc1cccc(C(C)NC(=O)CNC(C)=O)c1 (stereo not drawn) | 8.25
88 | CCC(=O)N1CCN(C(=O)CC2CCCCC2)CC1 | 6.05
89 | CC1Cc2ccccc2N1CCN (stereo not drawn) | 14.26
90 | O=C1Nc2ccccc2C1C1CCNCC1 (stereo not drawn) | 10.09
91 | Cc1cc(C)cc(OCC(=O)N2CCN[C@H](C)C2)c1 | 8.4
92 | CC1=C(c2ccco2)CN(CC(N)=O)CC1 | 3.95

Row | Compound | Inhibition [%]
93 | O=C(Nc1cncc(Br)c1Cl)N1CCC(O)C1 (stereo not drawn) | -0.64
94 | NCc1cccc(N2CC=CC2)c1 | 6.5
95 | O=C(CCN1CCOCC1)Nc1cccc(Cl)c1 | 5.94
96 | O=C(Cn1ccnc1)Nc1ccc(OC(F)F)cc1 | 8
97 | CNC(=O)CSc1nnc(C2CC2)n1C | 5.97
98 | CC(=O)c1c(C)[nH]c(C(=O)OCC(=O)N(C)C)c1C | 5.39
99 | NCc1ccc(-c2ccccc2)o1 | 16.01
100 | CC(C)CCNC(=O)Nc1c[nH]c(=O)[nH]c1=O | 6.3
101 | CCCNC(=O)Cn1ccnc1SC | 10.93
102 | CNC(=O)c1cccc(CN)n1 | 9.63
103 | CN(C)[C@H]1CN(C(=O)c2ccncc2)C[C@@H]1C1CC1 | 10.19
104 | CCn1cnnc1CC1CCCNC1 (stereo not drawn) | 9.33
105 | Cc1ccc(OC2CCN(C(=O)[C@@H](C)N)CC2)cc1 | 3.78
106 | CN[C@@H](C)C(=O)N1CC(Oc2ccccc2OC)C1 | -2.39
107 | CC(C)NC(=O)C(C)N (stereo not drawn) | 9.53
108 | NC(c1ccc(Cl)cc1)c1ncon1 (stereo not drawn) | 6.75
109 | O=C(Cn1ccc(=O)[nH]c1=O)NCc1cccnc1 | 6.41
110 | CCOc1cc(C)ccc1CN | 7.86
111 | c1ncn(-c2ccc(NCC3CCOCC3)cc2)n1 | 5.37
112 | Cc1nn(C)c2nc(NCCC(=O)N3CCCC3)sc12 | 3.37
113 | CNC(=O)[C@H]1CC[C@H](CNC(=O)c2cn[nH]c2)CC1 | 6.17
114 | CC(C)C(=O)N1CCC(N)C1 (stereo not drawn) | 3.38
115 | Cc1nc(CN(C)C(=O)NCc2ccccc2)no1 | 6.9

Row | Compound | Inhibition [%]
116 | CC(C)(C)OC(=O)N1CC(O)C1 | 5.37
117 | COC(=O)c1ccc(NC(=O)N2CCOC(C)C2)cc1 (stereo not drawn) | 6.27
118 | CSc1ccc(OCCN(C)CC(N)=O)cc1 | 7.33
119 | CCOC(=O)c1csc(CNC(=O)c2ccc(C)o2)n1 | 0.25
120 | CN(CCN1CCCC1=O)C(=O)c1ccc(Br)cc1O | 1.38
121 | CN[C@@H](CC(C)C)C(=O)NCCCc1csc(N)n1 | -8.08
122 | COCC(=O)N1CCN(Cc2csc(C)n2)CC1 | 2.61
123 | CCC(NC(=O)C1CC1)(C(N)=O)C(C)C (stereo not drawn) | 2.37
124 | Cc1cccc(NC(=O)C2COCCO2)c1 (stereo not drawn) | 1.93
125 | CC(=O)N1CCCC(C(=O)NCCc2nnc(C)s2)C1 (stereo not drawn) | 6.35
126 | O=C(OCCC1CCCO1)c1ccncc1 (stereo not drawn) | -0.58
127 | O=C(CCC(F)(F)F)N[C@H]1CCCNC1 | 10.33
128 | CC(=O)N(C)CC(=O)Nc1ccccc1N1CCCC1 | 8.57
129 | CN(C)c1nccc(N(C)CCn2cccn2)n1 | 7.7
130 | CCN(C(=O)c1ccc(-c2ccco2)[nH]c1=O)C1CC1 | 3.27
131 | COCC(=O)Nc1ccc(OCc2ccccn2)cc1 | 4.72
132 | COc1ccc(OCCN2CCNCC2)cc1 | 8.28
133 | CC(=O)NC(C(=O)N1CCSCC1)C(C)C (stereo not drawn) | 3.97
